Test results reported in the supplement of paper PMC6555819.

What follows are sequences tested on RXRa DBDmut IVT, anti-RXR (DBD mutation: RXRa K156A/R161A, NR concentration 90 nM) (assay: PBM binding z-score (relative to random genomic background probes); higher = stronger binding; sequences stand for … in GC…GCGATTGACAGCGTAGAATGAAGG).
How it was run: (§1)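 Random background probes are the reference for binding z-scores. These scores derive from regression-normalized fluorescence on custom Agilent 4×180K protein-binding microarrays incubated 1 h with ligand-free nuclear receptor dimers. Binding was detected with antibodies against each partner (one per run).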

Sequence | PBM binding z-score
TCTTGTACATCAACAGGAGGTTAAGAAAGATCGA | 0.744
TCTTGTAGATCAACAGGAGGTTATGAAAGATCGA | 0.368
TCATATAGGTAATACAGGTGGAAGTCGGCATCTA | 1.5
GCTATTAGTTGAAAGGGCCACCGAATGATTCTCG | 0.436
CCTATTAGTTGACTATAAGGGCAACCGAAGCTCG | 0.543
TATACAGGGTCAAAGGACAGAGTACGAATGTCGA | 3.17
CCTCGGAGGACAACAAGAGGTCAGAGCTGCCAGA | 0.726
TCTATTAGTTGAAGCGCAACCGACGAGTCCGTTT | 1.16
ACAATGAGGTTATACGTAGATCAGGGAAGAAAGT | 2.02
ATCTCTAGGTAACCAAGTTAAGTGAATGCCGAAC | -0.119
ATCTCCAGGTAACCAAGTTCAGTGAATGCCGAAC | 1.06
TCTACTAGGTCAGTTGGTCAGCTAACGAGCTGCC | 1.19
GCATATAGGTAATACAAGTTGAAAGTCCGATTGT | 0.331
TAGCCTAGGTCATGGGCCAATATACCACGCGAAC | 0.955
GCGACTGGGGCAAAGCAGGTTACCCTAAGGTTGG | -0.421
CAAACTAGGTCACCGGAACGTCAAAGTCCGCATG | 1.46
ATCTCTAGTTAAAAGTTCAGTGAATCCCGAGGAT | 0.966
ATACCAAGGAGATCGTGAGGTCGTTGATACTAAC | 0.394

These sequences were tested on RXRa homodimer (NR concentration 180 nM) in the same assay as above.
How it was run: as §1

Sequence | PBM binding z-score
CGTCCAAGGTTAGAGAGGTCAGTGAATGCCGAGT | 3.43
TCTAGCTGGCCAGAGGGTCACTCAAGAGGTACGG | 2.18
TCTATTAGTTGAGTAGGGCAACCGAAACAGCGGA | 0.116
GGAACGAGGGCAAAGTTGAGAGCATCTGTCGACG | 2.33
CCTATGAGTTGACCATAAGGGCAACCGAAGCTCG | 0.985
CAAACTAGGTCACGAAAGGTCAAAGTAGAATGAC | 8.5
GCTAGCAGGACATTTGGGTCACTCAATGACGGGC | 0.598
GCGACTGGGGCAAAGCAGGTTACCAAAAGGTTGG | 0.52
CCTAGTTCGTCAGGAGGTCACACACCGGATATGA | 4.83
GCTGCTAGGTCAATTGATGGTCAGCTAAAGCTCG | 1.95
TCTTGTACATCAAAGGTTAAGAAAGCCGAAGCCT | 2.7
ACTAGTTGGTCAGCTGACGTCACACACAATTCGG | 0.459
ATATGTAGGTTATCGGGTCGTTCAGTTTGCGCAT | 1.57
TCTTGTAGATCCATAGAGGTTAAGAAAGTGCGCT | 1.1
TCTGCTAGGTCACCGATGGTCAGCTAATCTGCTA | 3.28
AGTCAAAGTTCAGGACGAGCTAACGTAAAGCACG | 2.83
ACTATGAGTTGACTTAGGGCAACCGATACGACGC | 0.819
CCTACTGGGCCAAAAAGGTCATTGACGCCGATAA | 4.9
GCGACTGGGGCACCAGCAGGTTACCATAACTTAA | 0.401
TGTCAAAGTTCAAGGGTAACGTAAGTATCCACAC | 5.45

Sequence | PBM binding z-score
CCTACTGGGTCAAAAAGGTCATTGATGCCGATAA | 6.62
TTACCAGGGTGAGCTGAGGTCGTTGATCCAACTC | 1.37
TCTTGTACATCAACAGGAGGTTAAGAAAGATCGA | 0.927
TCTTGTAGATCAACAGGAGGTTATGAAAGATCGA | 0.889
TCATATAGGTAATACAGGTGGAAGTCGGCATCTA | 1.31
GCTATTAGTTGAAAGGGCCACCGAATGATTCTCG | 0.34
CCTATTAGTTGACTATAAGGGCAACCGAAGCTCG | 0.351
TATACAGGGTCAAAGGACAGAGTACGAATGTCGA | 6.26
CCTCGGAGGACAACAAGAGGTCAGAGCTGCCAGA | 2.93
TCTATTAGTTGAAGCGCAACCGACGAGTCCGTTT | 0.302
ACAATGAGGTTATACGTAGATCAGGGAAGAAAGT | 2.16
ATCTCTAGGTAACCAAGTTAAGTGAATGCCGAAC | 0.154
ATCTCCAGGTAACCAAGTTCAGTGAATGCCGAAC | 0.486
TCTACTAGGTCAGTTGGTCAGCTAACGAGCTGCC | 1.24
GCATATAGGTAATACAAGTTGAAAGTCCGATTGT | 0.404
TAGCCTAGGTCATGGGCCAATATACCACGCGAAC | 3.55
GCGACTGGGGCAAAGCAGGTTACCCTAAGGTTGG | 0.394
CAAACTAGGTCACCGGAACGTCAAAGTCCGCATG | 3.86
ATCTCTAGTTAAAAGTTCAGTGAATCCCGAGGAT | 0.844
ATACCAAGGAGATCGTGAGGTCGTTGATACTAAC | 0.833
